HTT ATP protect: cytoprotection in Huntington HTT-Q103 PC12 cell model | PC12 HTT-Q103 induced, cytoprotection, ATP luminescence, 40 h | Potency, µM (highest dose often 56.4 µM), usual class: activators | 0.14% of 230,000 active; further: nearly all actives have a fitted effect of over 45% in size
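Stable PC12 Q103-GFP cells in serum-supplemented, phenol red-free DMEM; induction by tebufenozide at 100 nM final; compound dose series; cell viability quantified luminescently from ATP.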
HttQ103 aggreg: inhibitors of mutant huntingtin aggregate formation in PC12 cells; PC12 HttQ103-GFP aggregates, Acumen cytometry, 40 h; Potency, µM (highest dose often 46.1 µM), most hits filed as inhibitors; 1.1% of 220,000 active; further: nearly all actives have a fitted effect of over 60% in size
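Huntingtin Q103 exon 1–GFP aggregates in induced PC12 cells (100 nM tebufenozide) were quantified by cytometry from lysates, with compounds dosed in titration.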
ALDH1A1 block: blocks purified human ALDH1A1 activity | P00352 | AID 1030 | Potency, µM (series often up to 75.3 µM), hits mostly inhibitors | 7.3% of 220,000 active | Purified ALDH1A1, NADH fluorescence, propionaldehyde substrate; active means well fitted inhibition curve with a large enough effect, not every such curve was filed as active; inconclusive means small, poorly fitted or top-dose-only effect, or another doubt; inactive means no such curve, though single readings can be large or run the other way
Target sequence (P00352 whole entry, looked up): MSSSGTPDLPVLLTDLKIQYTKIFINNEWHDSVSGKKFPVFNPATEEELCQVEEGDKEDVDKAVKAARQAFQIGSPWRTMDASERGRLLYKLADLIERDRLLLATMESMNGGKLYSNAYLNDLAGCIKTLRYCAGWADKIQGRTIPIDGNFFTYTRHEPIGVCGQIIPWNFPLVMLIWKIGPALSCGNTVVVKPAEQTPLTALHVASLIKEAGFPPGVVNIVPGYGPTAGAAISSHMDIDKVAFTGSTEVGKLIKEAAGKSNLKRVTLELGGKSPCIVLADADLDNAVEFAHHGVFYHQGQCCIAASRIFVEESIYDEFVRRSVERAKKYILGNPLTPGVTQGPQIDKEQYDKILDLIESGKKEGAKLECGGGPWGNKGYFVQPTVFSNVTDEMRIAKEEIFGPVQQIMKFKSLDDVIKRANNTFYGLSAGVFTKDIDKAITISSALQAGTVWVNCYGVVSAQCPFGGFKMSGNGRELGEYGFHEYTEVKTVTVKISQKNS
Lamin A splicing: changes lamin A minigene splicing in HeLa cells | HeLa LMNA splicing GFP/RFP minigene ratio, 48 h | AID 1487 | Potency, µM (highest dose often 46.1 µM), hits mostly inhibitors | 0.01% of 200,000 active; active means well fitted inhibition curve with a large enough effect in the signal ratio, with a control signal flat, not every such curve was filed as active; inconclusive means small, poorly fitted or top-dose-only effect, or effect the other way, or a change in a side signal; the % refers to the signal ratio
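S3 HeLa cells stably expressing lamin A-EGFP splicing minigene plus DsRed2, 600 cells/well, 48 h compound exposure at 37C. Laser-scanning cytometry; analysed as GFP (500-530 nm)/RFP (575-640 nm) total intensity ratio; 0.5% DMSO vehicle.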
HPGD block: HPGD (human) dehydrogenase inhibition | purified HPGD, NADH fluorescence kinetic, PGE2 substrate | 4.3% of 150,000 active | AID 894 | Potency, µM, usual class: inhibitors; active means well fitted inhibition curve with a large enough effect, not every such curve was filed as active; inconclusive means small, poorly fitted or top-dose-only effect, or another doubt; inactive means no such curve, though single readings can be large or run the other way
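NADH formation kinetics: reaction with 30 uM PGE2 and 1 mM NAD+ (final), 20 nM enzyme, Tris-HCl pH 8 with Tween 20, after 15 min compound preincubation at room temperature. Fluorescence change, last versus first of five reads.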
Hits are given with their value; 0 = inactive; ? = inconclusive; - = no result given; ! = repeats disagree; [ ] = dose if it differs, or a comment. Shown are actives, neighbours in structure and some others; about 8.8% of the full set was active somewhere. Unless noted, the call rests on the fitted dose curve; in most records, active means well fitted curve in the direction sought with a large enough effect; inconclusive means small, poorly fitted or top-dose-only effect, or another doubt; inactive means no such curve, though single readings can be large; an effect the other way counts as inactive or inconclusive.

SMILES	HTT ATP protect	HttQ103 aggreg	ALDH1A1 block	Lamin A splicing	HPGD block
S=c1[nH]nc(-c2ccccn2)n1/N=C/c1cccc2ccccc12	0[10 µM]	0	?	0	3.5µM
O=C(NCc1ccc(Cl)cc1)c1ccccc1Oc1ccccc1	0	?	?	0	10µM
COc1ccc2c(c1)O[C@@H](c1ccc3c(c1)OCO3)[C@H](OC(=O)N[C@H]1CCCc3ccccc31)C2=O	?	-	0	-	0
Cc1cccc(OCC(=O)Nc2cccc(OCc3cc(=O)n4cccc(C)c4n3)c2)c1	-	-	-	0	-
Cn1cnnc1SCC(=O)c1ccc2c(c1)CCCC2	0	0	32µM	0	0
O=C(c1cc2cc([N+](=O)[O-])ccc2oc1=O)N1CCOCC1	0[10 µM]	0[9.22 µM]	13µM	?	-
COc1ccc(CCN2C(=O)/C(=C\c3ccco3)SC2=S)cc1OC	0[10 µM]	0	?	-	-
Cc1ccc(CCNC(=O)C2CCCN(C(=O)c3cc4sccc4n3C)C2)cc1 (stereo not given)	0	0	8.91µM	?	0
CC(=O)N(Cc1ccc(F)cc1)C1=C(NCc2ccccc2)C(=O)c2ccccc2C1=O	0	8.9µM	0	?	0
COc1ccc(OC)c(-n2c(-c3cc(-c4ccccc4)n[nH]3)n[nH]c2=S)c1	0[10 µM]	0	0	0	?
Nc1ccc(Nc2nc(-c3ccncc3)cs2)cc1	0	?	22µM	?	0
S=c1nc(-c2ccc(Cl)cc2)[nH][nH]1	0[10 µM]	0[9.22 µM]	-	-	-
O=C(Nc1ccc(Cl)cc1C(F)(F)F)C(Sc1nnc(-c2cccs2)o1)c1ccccc1 (stereo not given)	0[10 µM]	0	2.8µM	?	-
CCCOc1ccc(-c2nc(=S)[nH][nH]2)cc1	0[10 µM]	0	?	0	13µM
CC(C)c1ccc(C(=O)NCc2ccc(Cl)cc2)cc1	0[10 µM]	0	0	0	0
CCCCNS(=O)(=O)c1cccc(S(=O)(=O)N2CCCC2)c1	0	0	14µM	0	0
CCSc1nc2c(c(=O)[nH]c(=O)n2C)n1CC(O)COc1ccccc1 (stereo not given)	0	0	0	0	-
CCOC(=O)CSc1nc2cc3c(cc2c(=O)n1Cc1ccc(C(=O)NCCc2ccc(OC)c(OC)c2)cc1)OCO3	-	-	-	0	-
CCCCOc1cccc(C(=O)NC(=S)Nc2cccc(NC(=O)c3ccccc3Cl)c2)c1	0[10 µM]	0	2µM	0	0
O=C(CCc1ccccc1)N(Cc1cccnc1)c1nc2ccc(F)cc2s1	-	-	-	0	-
COC(=O)CNC(=O)[C@@]1(C)C=C[C@@H](Cc2ccccc2)N1C(C)=O	0	-	22µM	-	10µM
CCc1cccc(NC(=O)CN2C=NS(=O)(=O)c3ccccc32)c1	-	-	-	0	-
O=C(CNC(=O)c1ccccc1Br)N/N=C/c1ccccc1O	0	10µM	0	-	-
c1ccc2c(c1)OCC(c1nnc3sc(-c4cnccn4)nn13)O2 (stereo not given)	0	0	8.91µM	0	25.1µM
CSc1nnc(SCC#N)s1	0[10 µM]	0[9.22 µM]	-	-	-
SMILES	HTT ATP protect	HttQ103 aggreg	ALDH1A1 block	Lamin A splicing	HPGD block
O=C(NCc1ccccc1)c1ccc(Br)o1	-	0	0	0	13µM
COc1ccc(C)cc1-n1[nH]nnc1=S	0	0	10µM	?	-
CC(C)CO/N=C1/C[C@@H](O)[C@@H](O)[C@@H]2[C@@H]3C(=O)N(Cc4ccc5c(c4)OCO5)C(=O)[C@H]3CC[C@H]12	0[10 µM]	-	0[13.5 µM]	-	-
O=C(CCS(=O)(=O)c1cccc2nonc12)Nc1ccc(F)cc1F	-	-	-	0	-
Cc1ccc(Cl)cc1NC(=O)CC(O)(C(F)(F)F)C(F)(F)F	0	16µM	0	?	0
CCOC(=O)N1CCC(NC(=O)C2CCN(C(=O)N3CC(C)Oc4ccc(C)cc43)CC2)CC1 (stereo not given)	0[0.074 µM]	0	7.9µM	0	0
O=C(NCCc1ccccc1)c1ccc2c(c1)nc1n2CCOC1	-	-	-	0	-
O=C(Nc1ccc(N2CCCCC2)c(Cl)c1)c1ccc(N2CCOCC2)c([N+](=O)[O-])c1	0	11µM	8.9µM	0[0.0737 µM]	0
COC(=O)N1[C@H](C)C=C[C@]1(Cc1ccccc1)C(=O)NCc1ccccn1	0	-	?	-	0
CCCCN(CCCC)S(=O)(=O)c1ccc(C(=O)Nc2nnc(CSC)o2)cc1	0	?	0	?	0
CN(c1ccc(OCC(=O)N2CCCCC2)cc1)S(=O)(=O)c1cccs1	0	0	0	?	14µM
CCOC(=O)Cc1csc(NC(=O)c2csc3c2CCCC3)n1	0	0	14.1µM	0	?
N#CC(C#N)=C1c2cc(S(N)(=O)=O)ccc2-c2ccc(S(N)(=O)=O)cc21	0[10 µM]	0[9.22 µM]	7.9µM	0	-
O=C(C[C@@H](c1ccccc1)N1CCCCC1)c1ccccc1	0[10 µM]	-	0[13.5 µM]	-	?
CCOC(=O)C(C)Sc1ccc2nnc(CCNS(=O)(=O)c3ccccc3)n2n1 (stereo not given)	0	0	0	?	-
Cc1ccc(NC(=O)CSc2nc(NS(=O)(=O)c3ccc(C)cc3)cc(=O)[nH]2)cc1	0	0	0	?	0
O=C(Nc1ccc2c(c1)OCO2)c1ccc(NC2CC2)c([N+](=O)[O-])c1	0[1.9 µM]	0	0	0	0
COc1ccc(NC2CS(=O)(=O)CC2NCc2ccccc2)cc1 (stereo not given)	0[10 µM]	0	0	0	0
CCOCCCNC(=O)C1CCN(c2nc3ccc(Cl)cc3[nH]2)CC1	-	-	-	0	-
CS(=O)(=O)N1CCC(C(=O)N2CCN(c3ccc(F)cc3)CC2)CC1	?	0[9.22 µM]	0	0	-
COc1cc2[nH]c(=S)nc(NCc3ccccn3)c2cc1OC	0	0	0	0	-
Cc1ccc(C(=S)N2CCN(Cc3ccccc3)CC2)cc1	0	0	?	?	-
N#CC1=C(N)Oc2cc3ccccc3cc2C1c1cccs1 (stereo not given)	0	0	?	?	0
CC1(C)C(=O)Nc2ccccc2N1C(=O)Cn1ncc(Cl)c(Cl)c1=O	0[10 µM]	0[9.22 µM]	1.12µM	-	-
Cc1sc(NC(=O)c2ccco2)nc1-c1ccccc1	0[10 µM]	0	0	0	14.1µM
O=C(NCc1cccc(CNC(=O)c2ccco2)c1)c1ccco1	0	0	?	0	14µM
CC(=NCCN1CCNCC1)C1=C(O)CC(C)(C)CC1=O	0	0	25µM	?	-
Cc1ccccc1CS(=O)(=O)c1nnc([C@H](Cc2ccccc2)NC(=O)OC(C)(C)C)o1	0	?	14.1µM	?	7.08µM
COCCOC(=O)c1c(C)n(C)c2ccc(OC(=O)C3CC3)cc12	0	0	10µM	0	0
Oc1ccc(CN2CCCc3ccccc32)c2cccnc12	0[10 µM]	?	10µM	?	0

Source: PubChem
